Rows were chosen to be rich in hits. Some 2.2% of all compounds tested hit in one or more screens of this group.
EBV LMP1 NFkB – reduces LMP1-driven NF-kappaB luciferase signal | inhibition, % at 12.5 µM | LMP1-induced NF-kappaB luciferase reporter cells, luminescence | actives 0.69% (n = 350,000); in the data active means inhibition above about 41%; inconclusive means no clear call, values can overlap the other calls
LGR2 inh – Drosophila LGR2 receptor signaling inhibition. HEK293 LGR2, CRE-luciferase, bursicon-stimulated, 4 h. inhibition, % at 9.99 µM. actives 0.35% (n = 380,000);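 active means drop in luminescence signal, shown as inhibition above about 50% in the replicate tests, limit read from the data, passing the limit was not always enough; inconclusive means probably only some replicates passing the limit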;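 further: agonist challenge used bursicon conditioned medium at about half maximal strength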
PAX8 inh HTS – PAX8 transcriptional activity inhibition; RMG-I TPO-luciferase reporter, SteadyGlo, 24 h; inhibition, % at 12.6 µM; actives 1.2% (n = 360,000);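 active means mean replicate inhibition at least 60% with every replicate also reaching 60%; inconclusive means only one of the two criteria is met; inactive means mean below 60% and not all replicates reaching 60%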;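 further: luciferase light reporting Pax8 driven TPO promoter activity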
MITF TRPM1 inh – inhibitors of MITF-driven TRPM1 promoter in melanoma cells. SK-MEL-5 TRPM1 promoter luciferase, 24 h. inhibition, % at 12.5 µM. actives 0.83% (n = 330,000). AID 488899;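 active means mean inhibition across replicates of 60% or more, whatever share of single replicates reaches that level; inconclusive means some that reach 60%, reason not given; inactive means mean inhibition across replicates below 60%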
Shn3 3UTR inh – Schnurri-3 reporter inhibition in Clone20 osteoblasts. AID 588674. inhibition, % at 12.5 µM. actives 0.52% (n = 360,000). Clone20 osteoblast Shn3 3'UTR firefly luciferase, 24 h;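 active means mean inhibition of at least 75% with every replicate also reaching 75%; inconclusive means mean inhibition at least 75% but some replicate below; inactive means mean inhibition below 75%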
EWS-Fli block – blocks EWS/Fli oncoprotein-driven transcription. A673 NR0B1-luciferase reporter, viability-normalised. inhibition, % at 12.6 µM. actives 0.67% (n = 350,000). AID 651661;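 active means mean inhibition of at least 50% after viability correction, with every replicate also passing that limit; inconclusive means mean reaches 50% but only one of two replicates passes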;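 further: firefly luciferase signal divided by Alamar Blue viability fluorescence both relative to DMSO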
Hits are given with their value; . = inactive; ? = inconclusive; / = not tested or not shown; ! = a repeat was not active.

SMILES | EBV LMP1 NFkB | LGR2 inh | PAX8 inh HTS | MITF TRPM1 inh | Shn3 3UTR inh | EWS-Fli block
Oc1ccc(CN2CCCCC2)c2cccnc12 | . | . | / | . | . | .
CN(C)c1ccc(/C=C/c2ccc3ccccc3[n+]2C)cc1 | . | . | . | 88 | . | /
CC(C)NC(=O)N(C)C[C@@H]1OCCCC[C@H](C)Oc2ccc(NC(=O)NC3CCCCC3)cc2C(=O)N([C@@H](C)CO)C[C@H]1C | / | . | . | / | / | .
COc1ccc(-n2nc(C(=O)c3cccs3)cc(-c3nc4ccccc4[nH]3)c2=N)cc1 | 59 | / | . | . | . | /
COc1ccccc1S(=O)(=O)N1CC[C@@H]2[C@@H](CO)Nc3ccc(-c4ccc(F)cc4)cc3[C@@H]21 | / | . | 71 | / | / | .
C[C@@H]1CN([C@@H](C)CO)C(=O)c2cc(C3=CCCC3)cnc2O[C@H]1CN(C)Cc1cccc(F)c1 | / | . | . | / | / | .
CC[n+]1c(/C=C2/C=C(C)CC(C)C2)sc2ccccc21 (configuration not stated) | . | . | . | . | . | .
NC1=CC(=O)C(=O)c2ccccc21 | . | . | . | 97 | . | .
CCOC(=O)COc1ccc(/C=C/[N+](=O)[O-])c(OCC(=O)OCC)c1 | . | . | / | 92 | . | /
C[C@H](CO)N1C[C@H](C)[C@@H](CN(C)C(=O)Nc2ccc3c(c2)OCO3)Oc2ccc(NC(=O)Cc3cn(C)c4ccccc34)cc2C1=O | / | / | . | / | / | .
O=[N+]([O-])c1cc(S(=O)(=O)C(F)(F)F)ccc1Sc1nc2ccccc2s1 | . | / | / | . | 98 | /
CCOc1cc(/C=N\Nc2ccc([N+](=O)[O-])cc2)ccc1OCC(=O)Nc1ccc(C)c(C)c1 | . | / | / | . | . | /
Cc1cc(C)c2c(N)c3cccc(C)c3nc2n1 | . | / | . | 66 | . | .
Cn1c(=O)[nH]c(=O)c2c1nc(CN1CCOCC1)n2CCCc1ccccc1 | 85 | . | . | . | . | .
C[C@H](CO)N1C[C@H](C)[C@H](CN(C)C)Oc2ccc(NS(=O)(=O)c3ccc(Cl)cc3)cc2CC1=O | / | . | . | / | / | .
C[C@@H]1CN([C@@H](C)CO)C(=O)c2cc(NC(=O)Cc3ccccc3)ccc2O[C@@H](C)CCCCO[C@@H]1CN(C)C(=O)Nc1cccc2ccccc12 | / | . | . | / | / | .
CCOC(=O)c1ccc(NC(=O)c2nc(SC)ncc2Cl)cc1 | . | . | . | . | . | .
O=C(C[C@H]1C[C@@H]2c3cc(NC(=O)C4CCC4)ccc3O[C@@H]2[C@H](CO)O1)NCC1CC1 | / | . | . | / | / | .
O=S(=O)(c1ccccc1)N1C[C@H]2[C@@H](c3ccccc31)[C@H](CO)N2Cc1ccccc1 | / | . | . | / | / | .
Cc1cccc(-n2c(O)c(C=Nc3c(C)n(C)n(-c4ccccc4)c3=O)c3ccccc3c2=O)n1 | 58! | . | . | . | . | .
Nc1nc2ccccc2n1/N=C/c1ccc([N+](=O)[O-])s1 | . | . | . | 66 | . | /
C[C@@H]1CN([C@@H](C)CO)C(=O)c2cc(C#Cc3ccccc3F)cnc2O[C@@H]1CN(C)C(=O)c1ccc2c(c1)OCO2 | / | . | / | / | / | .
CC(C)N(C(=O)COC(=O)c1ccccc1C(=O)c1ccc(Cl)c([N+](=O)[O-])c1)C(C)C | . | 94 | . | . | . | ?
Cc1ccc(-c2noc(-c3cccs3)n2)cc1 | . | 70 | / | . | . | .
O=C(CN1C(=O)NC(c2ccccc2)(c2ccccc2)C1=O)NCc1ccccc1 | . | . | . | . | . | .
SMILES | EBV LMP1 NFkB | LGR2 inh | PAX8 inh HTS | MITF TRPM1 inh | Shn3 3UTR inh | EWS-Fli block
CN(C)CC(=O)N1CCCCN2[C@@H](CO)[C@H](c3ccc(/C=C/c4ccccc4)cc3)[C@@H]2C1 | / | . | 67 | / | / | .
Cc1noc(C)c1NC(=O)Nc1cccc2c1O[C@H](CN(C)Cc1ccc(-c3ccccc3)cc1)[C@@H](C)CN([C@H](C)CO)C2=O | / | . | 62 | / | / | .
Cc1onc(-c2ccccc2)c1C(=O)Nc1ccccc1N1CCOCC1 | . | / | . | . | . | /
Cc1ccc(NN2C(=O)C=C(c3ccc(Cl)cc3)C2=O)cc1 | . | / | / | . | 99.2 | /
CN(C)c1ccc(/C=C/c2ccc3c4ccccc4ccc3[n+]2-c2ccccc2)cc1 | . | ? | 103 | 104 | 93 | 62
COCCN(C(=O)COC(=O)/C=C/c1ccc2ccccc2n1)c1c(N)n(Cc2ccccc2)c(=O)[nH]c1=O | . | . | 64 | . | . | /
CN1C(=O)c2cc(NC(=O)c3cccs3)ccc2OC[C@@H]2O[C@@H](CC(=O)N3CCOCC3)CC[C@@H]21 | / | . | . | / | / | .
C[C@@H]1CCCCO[C@H](CN(C)Cc2ccccc2)[C@@H](C)CN([C@@H](C)CO)C(=O)c2cc(NS(=O)(=O)c3ccc(Cl)cc3)ccc2O1 | / | . | 75 | / | / | .
O=C(O)CCn1nnc(-c2cccs2)n1 | . | / | / | . | . | /
CCOCCCNC(=O)c1cc2c(=O)n3cccc(C)c3nc2n1C | . | . | . | . | . | 52
C=CCn1c(Sc2ncc([N+](=O)[O-])s2)n[nH]c1=O | ? | . | . | 82 | . | .
CCC(OC(=O)c1ccc(S(C)(=O)=O)c([N+](=O)[O-])c1)C(=O)NC1C2CC3CC(C2)CC1C3 (configuration not stated) | / | . | 94 | / | 96 | .
CNC[C@@H]1Oc2ncc(Br)cc2C(=O)N([C@H](C)CO)C[C@H]1C | / | . | . | / | / | .
CCCC#Cc1ccc2c(c1)O[C@@H](CN(C)C(=O)Nc1ccccc1F)[C@H](C)CN([C@H](C)CO)S2(=O)=O | / | . | . | / | / | .
O=C(C[C@H]1CC[C@@H]2[C@H](COC[C@H](O)CN2C(=O)c2cccnc2)O1)NCc1ccccc1 | / | . | . | / | / | .
NC(=O)c1ccsc1NC(=O)c1ccc(N2CCCC2=O)cc1 | . | 72 | . | . | . | .
COc1ccc(NC(=O)Nc2ccc3c(c2)C(=O)N([C@@H](C)CO)C[C@@H](C)[C@H](CN(C)Cc2ccc(C(F)(F)F)cc2)O3)cc1 | / | . | 91 | / | / | .
Cc1cnc(NC(=O)CN2CCN(c3ccccn3)CC2)s1 | . | . | 68 | . | . | /
CO[C@@H]1CN(C)C(=O)c2cc(NS(=O)(=O)c3cccc(F)c3)ccc2OC[C@H](C)NC[C@H]1C | / | . | . | / | / | .
Cc1ccc(-c2ccc([C@@H]3[C@@H]4CN(Cc5ccccc5F)C[C@H]3N4)cc2)cc1 | / | . | 89 | / | / | .
O=C1Nc2ccc(Br)cc2/C1=C/C(=O)c1ccccc1 | . | . | . | 75 | . | .
CCn1c(C)nc2cc(-c3nnc(-c4c(-c5ccccc5)noc4C)o3)ccc21 | . | / | / | . | 86 | /
COc1ccc(/C=C/C(=O)C(C(N)=O)=C2SCCS2)cc1 | . | . | . | . | . | .
